Assay results: PubChem BioAssay AID1159580 (chemical genetic matrix, 2015)
The whole screen tested about 5,500 compounds, of which about 2,000 (36%) were called active. Not shown: some 18% with an inconclusive outcome. Cut-off read from the data, not from the text of the source: active = normalized growth mostly below about 0.91 (no sharp cut-off); inconclusive = no clear call, values can overlap the other calls; inactive = mostly above about 0.92. The list shows a part of the results.

Assay: chemical genetic growth profiling, strain panel (AID 1159580);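 note: tested at 20 µM; growth read once vehicle control cultures reached saturation at 30 °C; 1 = growth at the plate median or of vehicle wells; lower values mean less growth of the strain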
Conditions: growth OD
[1] = S. cerevisiae deletion strains, locus YAL013W, strain DEP1, hits give low values
[2] = S. cerevisiae deletion strains, locus YBR229C, strain ROT2, hits give low values
[3] = S. cerevisiae deletion strains, locus YDL101C, strain DUN1, hits give low values
[4] = S. cerevisiae deletion strains, locus YDR150W, strain NUM1, hits give low values
[5] = S. cerevisiae deletion strains, locus YEL061C, strain CIN8, hits give low values
[6] = S. cerevisiae deletion strains, locus YGR078C, strain PAC10, hits give low values
[7] = S. cerevisiae deletion strains, locus YHR030C, strain SLT2, hits give low values
[8] = S. cerevisiae deletion strains, locus YHR087W, strain rtc3, hits give low values
[9] = S. cerevisiae deletion strains, locus YJR043C, strain POL32, hits give low values
[10] = S. cerevisiae deletion strains, locus YJR075W, strain HOC1, hits give low values
[11] = S. cerevisiae deletion strains, locus YLR039C, strain RIC1, hits give low values
[12] = S. cerevisiae deletion strains, locus YLR058C, strain SHM2 (second series), hits give low values
[13] = S. cerevisiae deletion strains, locus YLR085C, strain ARP6, hits give low values
[14] = S. cerevisiae deletion strains, locus YLR262C, strain YPT6, hits give low values
[15] = S. cerevisiae deletion strains, locus YML094W, strain GIM5, hits give low values
[16] = S. cerevisiae deletion strains, locus YMR219W, strain ESC1, hits give low values
[17] = S. cerevisiae deletion strains, locus YMR263W, strain SAP30, hits give low values
[18] = S. cerevisiae deletion strains, locus YNL153C, strain GIM3, hits give low values
[19] = S. cerevisiae deletion strains, locus YNL298W, strain CLA4 (second series), hits give low values
[20] = S. cerevisiae deletion strains, locus YNL322C, strain KRE1, hits give low values
[21] = S. cerevisiae deletion strains, locus YNR030W, strain Alg12, hits give low values
[22] = S. cerevisiae deletion strains, locus YPL055C, strain LGE1, hits give low values
[23] = S. cerevisiae deletion strains, locus YPL241C, strain CIN2, hits give low values
[24] = S. cerevisiae deletion strains, locus YPR135W, strain CTF4, hits give low values

Measured: normalized growth

O=C(O)c1ccccc1Sc1c(C(=O)O)cc([N+](=O)[O-])cc1[N+](=O)[O-]
inactive: [1] 1.01 | [2] 1.01 | [3] 1.02 | S. cerevisiae deletion strains, locus YDL134C, strain PPH21, hits give low values 0.976 | [4] 0.988 | [5] 0.994 | [6] 1.01 | [7] 1.01 | [8] 0.993 | [9] 1 | [10] 1 | [11] 1 | [12] 0.994 | [13] 0.989 | [14] 0.984 | [15] 1.08 | [16] 1.01 | [17] 0.994 | [18] 1.03 | [19] 0.964 | [20] 1.02 | [21] 1.01 | [22] 1.02 | [23] 1.08 | [24] 1.09

CC(=O)c1ccc(Sc2ccccn2)c([N+](=O)[O-])c1
inactive: [1] 0.996 | [2] 1 | S. cerevisiae deletion strains, locus YCL061C, strain MRC1, hits give low values 1.02 | [3] 1.01 | [4] 0.985 | [5] 0.974 | [6] 0.986 | [7] 0.71 | [8] 1.01 | S. cerevisiae deletion strains, locus YJL187C, strain SWE1, hits give low values 0.98 | [9] 1.01 | [10] 0.973 | S. cerevisiae deletion strains, locus YKL190W, strain CNB1, hits give low values 0.997 | [11] 0.849 | [12] 0.991 | [13] 0.835 | [14] 0.822 | [15] 0.983 | [16] 0.983 | [17] 0.993 | S. cerevisiae deletion strains, locus YMR307W, strain GAS1, hits give low values 1.04 | S. cerevisiae deletion strains, locus YNL128W, strain TEP1, hits give low values 0.967 | [18] 0.98 | [19] 0.934 | [20] 0.966 | [21] 0.99 | S. cerevisiae deletion strains, locus YOL006C, strain TOP1, hits give low values 0.747 | [22] 0.976 | [23] 1.01 | [24] 0.927 | S. cerevisiae strains, strain wild type, hits give low values 0.984

O=[N+]([O-])c1ccc(Sc2ccccc2)c([N+](=O)[O-])c1
active: S. cerevisiae deletion strains, locus YAR019C, strain CDC15, hits give low values 0.862 | S. cerevisiae deletion strains, locus YBL105C, strain PKC1, hits give low values 0.894 | S. cerevisiae deletion strains, locus YBR135W, strain CKS1, hits give low values 0.874 | S. cerevisiae deletion strains, locus YBR136W, strain MEC1, hits give low values 0.884 | S. cerevisiae deletion strains, locus YBR160W, strain CDC28, hits give low values 0.896 | S. cerevisiae deletion strains, locus YDL017W, strain CDC7, hits give low values 0.89 | S. cerevisiae deletion strains, locus YDL028C, strain MPS1, hits give low values 0.888 | [3] 0.876 | S. cerevisiae deletion strains, locus YDL108W, strain KIN28, hits give low values 0.88 | S. cerevisiae deletion strains, locus YDL132W, strain cdc53, hits give low values 0.867 | S. cerevisiae deletion strains, locus YDL214C, strain PRR2, hits give low values 0.695 | S. cerevisiae deletion strains, locus YDR054C, strain cdc34, hits give low values 0.83 | S. cerevisiae deletion strains, locus YDR226W, strain ADK1, hits give low values 0.858 | S. cerevisiae deletion strains, locus YFL009W, strain cdc4, hits give low values 0.847 | S. cerevisiae deletion strains, locus YFL029C, strain CAK1, hits give low values 0.866 | S. cerevisiae deletion strains, locus YFR003C, strain YPI1, hits give low values 0.886 | S. cerevisiae deletion strains, locus YGR092W, strain DBF2, hits give low values 0.271 | [7] 0.492 | S. cerevisiae deletion strains, locus YHR205W, strain SCH9, hits give low values 0.522 | S. cerevisiae deletion strains, locus YIL147C, strain SLN1, hits give low values 0.885 | S. cerevisiae deletion strains, locus YJL128C, strain PBS2, hits give low values 0.757 | S. cerevisiae deletion strains, locus YJR016C, strain ILV3, hits give low values 0.877 | S. cerevisiae deletion strains, locus YKL048C, strain ELM1, hits give low values 0.71 | S. cerevisiae deletion strains, locus YKL067W, strain YNK1, hits give low values 0.691 | S. cerevisiae deletion strains, locus YKL101W, strain HSL1, hits give low values 0.662 | S. cerevisiae deletion strains, locus YKL193C, strain SDS22, hits give low values 0.876 | S. cerevisiae deletion strains, locus YLR113W, strain HOG1, hits give low values 0.396 | S. cerevisiae deletion strains, locus YLR133W, strain CKI1, hits give low values 0.717 | S. cerevisiae deletion strains, locus YMR001C, strain CDC5, hits give low values 0.868 | S. cerevisiae deletion strains, locus YMR205C, strain PFK2 (second series), hits give low values 0.678 | S. cerevisiae deletion strains, locus YMR277W, strain FCP1, hits give low values 0.868 | S. cerevisiae deletion strains, locus YNL006W, strain LST8, hits give low values 0.87 | S. cerevisiae deletion strains, locus YNL161W, strain CBK1, hits give low values 0.864 | S. cerevisiae deletion strains, locus YNL207W, strain RIO2, hits give low values 0.859 | S. cerevisiae deletion strains, locus YNL222W, strain SSU72, hits give low values 0.88 | S. cerevisiae deletion strains, locus YOL078W, strain AVO1, hits give low values 0.867 | S. cerevisiae deletion strains, locus YOL136C, strain PFK27, hits give low values 0.65 | S. cerevisiae deletion strains, locus YOR329C, strain SCD5, hits give low values 0.884 | S. cerevisiae deletion strains, locus YPL209C, strain IPL1, hits give low values 0.883 | S. cerevisiae deletion strains, locus YPL256C, strain CLN2, hits give low values 0.428 | S. cerevisiae deletion strains, locus YPR025C, strain CCL1, hits give low values 0.893 | S. cerevisiae deletion strains, locus YPR106W, strain ISR1, hits give low values 0.849 | S. cerevisiae deletion strains, locus YPR111W, strain DBF20, hits give low values 0.812 | S. cerevisiae deletion strains, strain NNK1, hits give low values 0.796 | S. cerevisiae deletion strains, strain TSCII, hits give low values 0.853
inactive: S. cerevisiae deletion strains, locus YDR052C, strain DBF4, hits give low values 0.913 | S. cerevisiae deletion strains, locus YDR477W, strain SNF1, hits give low values 0.75 | S. cerevisiae deletion strains, locus YER123W, strain YCK3, hits give low values 0.685 | S. cerevisiae deletion strains, locus YER133W, strain GLC7, hits give low values 0.803 | S. cerevisiae deletion strains, locus YFR019W, strain FAB1, hits give low values 0.84 | S. cerevisiae deletion strains, locus YFR028C, strain CDC14, hits give low values 0.899 | S. cerevisiae deletion strains, locus YGR040W, strain KSS1, hits give low values 0.784 | S. cerevisiae deletion strains, locus YGR052W, strain FMP48, hits give low values 0.706 | S. cerevisiae deletion strains, locus YHR079C, strain IRE1, hits give low values 0.655 | S. cerevisiae deletion strains, locus YHR082C, strain KSP1, hits give low values 0.719 | S. cerevisiae deletion strains, locus YJL095W, strain BCK1, hits give low values 0.673 | S. cerevisiae deletion strains, locus YJL157C, strain FAR1, hits give low values 0.748 | S. cerevisiae deletion strains, locus YJR066W, strain TOR1 (second series), hits give low values 0.756 | S. cerevisiae deletion strains, locus YJR066W, strain TOR1, hits give low values 0.748 | S. cerevisiae deletion strains, locus YKL203C, strain TOR2, hits give low values 0.785 | S. cerevisiae deletion strains, locus YLR403W, strain SFP1, hits give low values 0.758 | S. cerevisiae deletion strains, locus YML070W, strain DAK1, hits give low values 0.689 | S. cerevisiae deletion strains, locus YNL020C, strain ARK1, hits give low values 0.733 | S. cerevisiae deletion strains, locus YNL183C, strain NPR1, hits give low values 0.708 | S. cerevisiae deletion strains, locus YNL307C, strain MCK1 (second series), hits give low values 0.704 | S. cerevisiae deletion strains, locus YOR061W, strain CKA2, hits give low values 0.768 | S. cerevisiae deletion strains, locus YOR119C, strain RIO1, hits give low values 0.806 | S. cerevisiae deletion strains, locus YOR231W, strain MKK1, hits give low values 0.64 | S. cerevisiae deletion strains, locus YPL031C, strain PHO85, hits give low values 0.73 | S. cerevisiae deletion strains, locus YPL153C, strain RAD53, hits give low values 0.723 | S. cerevisiae deletion strains, locus YPL204W, strain HRR25, hits give low values 0.727
